From PubChem BioAssay AID1851 (National Center for Advancing Translational Sciences (NCATS), 2009)
Screen size: about 16,000 compounds; about 5,800 (36%) were called active. Not shown: some 23% with an inconclusive outcome. The list shows a part of the results. Unmarked numbers belong to inactive results. The call rests on the fitted dose curve; in most records, active means well fitted curve in the direction sought with a large enough effect; inconclusive means small, poorly fitted or top-dose-only effect, or effect the other way; inactive means no such curve, though single readings can be large or run the other way.

The compounds below were run against Cytochrome P450 2C19 (Homo sapiens) (UniProt P33261) (assay: Cytochrome panel assay with activity outcomes). Settings: recombinant CYP, pro-luciferin dealkylation, luminescence, p450-cyp2c19; series mostly up to 57.1 µM; activity, negative = inhibition: at the top concentration.
Sequence of Cytochrome P450 2C19 (Homo sapiens) (P33261 whole entry, looked up): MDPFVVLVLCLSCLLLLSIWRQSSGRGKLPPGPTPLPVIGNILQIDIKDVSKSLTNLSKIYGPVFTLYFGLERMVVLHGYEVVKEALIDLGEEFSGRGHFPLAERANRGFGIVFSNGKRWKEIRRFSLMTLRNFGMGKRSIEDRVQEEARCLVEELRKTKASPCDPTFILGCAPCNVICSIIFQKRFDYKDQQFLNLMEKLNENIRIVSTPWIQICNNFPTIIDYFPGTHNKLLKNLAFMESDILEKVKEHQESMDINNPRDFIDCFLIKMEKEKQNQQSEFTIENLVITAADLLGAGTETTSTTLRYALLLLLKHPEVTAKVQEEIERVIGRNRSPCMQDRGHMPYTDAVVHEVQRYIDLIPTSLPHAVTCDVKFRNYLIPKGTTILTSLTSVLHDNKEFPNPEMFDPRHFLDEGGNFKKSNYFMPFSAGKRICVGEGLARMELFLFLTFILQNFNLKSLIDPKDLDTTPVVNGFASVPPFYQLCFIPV
On the % scale 0 is the no-effect control and ±100 the full control effect.

Q: How did the AC50 turn out when `Cc1nc(NC(=O)c2ccco2)sc1-c1csc(Nc2ccc(Cl)cc2Cl)n1` was run?
A: Its AC50 is 0.355 µM (active).

Q: `CCCc1cc(=O)oc2cc(OCc3cc(OC)c(OC)c(OC)c3)c(Cl)cc12` was tested. Which “activity, negative = inhibition” value did it give?
A: Its value is 4.84%.

Q: Which AC50 does the source give for `Cc1cccc(CNc2cc(-c3ccccc3Cl)ncn2)c1` here?
A: The AC50 was 10 µM (active).

Q: Which AC50 does the source give for `CCc1ccc(OCC(=O)NC(=S)Nc2ccc(F)cc2)c(Br)c1` here?
A: The AC50 was 8.91 µM (active).

Q: With `c1ccc(C(c2ccccc2)N2CC[C@@]3(CCCNC3)C2)cc1` as the compound, how does the “activity, negative = inhibition” value read?
A: The value was -21%.

Q: Which activity, negative = inhibition does the source give for `COc1ccc(/C=N\NC(=O)O)cc1` here?
A: Its activity, negative = inhibition is 11% [at 11.4 µM].

Q: With `CCc1nc(SCC(=O)c2ccc(Cl)s2)c2oc3ccccc3c2n1` as the compound, how does the AC50 read?
A: The AC50 was 0.562 µM (active).

Q: Which activity, negative = inhibition does the source give for `CCC(=O)O[C@@]1(C(=O)CCl)[C@@H](C)C[C@@H]2[C@H]3CCC4=CC(=O)C=C[C@@]4(C)[C@]3(F)[C@@H](O)C[C@@]21C` here?
A: The activity, negative = inhibition was -27.9% [at 25.6 µM].

Q: For `C=C1C=C(Br)C2(OCCCO2)[C@H]2OC12` (some centres undefined), which activity, negative = inhibition is on record?
A: The activity, negative = inhibition was 18% [at 11.4 µM].

Q: How did the AC50 turn out when `O=C(Cc1ccccc1)N/N=C/c1ccccc1OCc1ccc(Cl)cc1` was run?
A: The AC50 was 4.47 µM (active).

Q: With `O=C(O)CCCSc1ccccc1` as the compound, how does the activity, negative = inhibition read?
A: Its activity, negative = inhibition is 31.6% [at 11.4 µM].

Q: How did the “activity, negative = inhibition” value turn out when `Cc1cccc(-n2nnc3cnn(C)c3c2=O)c1` was run?
A: The value was -24.5%.

Q: With `CC1=NNC(=O)C1CCC(=O)N/N=C\c1ccccc1[N+](=O)[O-]` (centres undefined) as the compound, how does the “activity, negative = inhibition” value read?
A: Its value is -15.1%.

Q: With `COc1cccc(OC)c1/C(O)=C(\C#N)c1nc2ccccc2[nH]1` as the compound, how does the AC50 read?
A: Its AC50 is 7.08 µM (active).

Q: How did the “activity, negative = inhibition” value turn out when `CN(C)C(=O)Oc1cccc([N+](C)(C)C)c1` was run?
A: Its value is 42.9%.

Q: Which AC50 does the source give for `FC(F)(F)c1ccccc1-c1cncnc1NCCc1cnc[nH]1` here?
A: Its AC50 is 0.01 µM (active).

Q: Which “activity, negative = inhibition” value does the source give for `COc1ccc(C(=O)OC(C)CN2CCN(C)CC2)cc1OC` (centres undefined) here?
A: The value was -16.7%.

Q: For `COc1ccc(N2CCN(CCNC(=O)c3c(C)cc(=O)oc3C)CC2)cc1`, which “activity, negative = inhibition” value is on record?
A: The value was -20.5%.

Q: For `COc1ccccc1CNc1ccnc(-c2ccc3c(c2)OCO3)n1`, which AC50 is on record?
A: The AC50 was 3.16 µM (active).

Q: How did the activity, negative = inhibition turn out when `C(=N/Nc1nnc2c(n1)[nH]c1ccccc12)/c1cccnc1` was run?
A: The activity, negative = inhibition was -3.42% [at 11.4 µM].

Q: With `CCOC(=O)c1sc(NC(=O)CSc2nc(C)cc(C)c2C#N)c(C#N)c1C` as the compound, how does the AC50 read?
A: Its AC50 is 5.62 µM (active).

Q: For `Cc1nn(-c2ccc(Cl)cc2)c2sc(C(=O)c3c(N)n(C)c(=O)n(C)c3=O)cc12`, which “activity, negative = inhibition” value is on record?
A: The value was -25.1%.

Q: Which “activity, negative = inhibition” value does the source give for `Cn1cnc2c(NC3CCCC3)ncnc21` here?
A: Its value is -28%.

Q: For `c1ccc(CNc2ncnc3ccc(-c4ccc5c(c4)OCO5)cc23)cc1`, which AC50 is on record?
A: Its AC50 is 3.16 µM (active).

Q: For `CCOc1ccc(NC(=O)c2oc3ccccc3c2NC(=O)CC)cc1`, which AC50 is on record?
A: The AC50 was 2.24 µM (active).

Q: How did the “activity, negative = inhibition” value turn out when `CCNc1ncc2nc(-c3cccs3)c(=O)n(C)c2n1` was run?
A: The value was 2.33%.

Q: With `CCC(Sc1nc2n[nH]c(C)c2c(=N)n1-c1cccc(Cl)c1)C(=O)NCCOC` (centres undefined) as the compound, how does the AC50 read?
A: Its AC50 is 10 µM (active).

Q: With `CNC(=O)/C=C1\NC(C)(C)Cc2c1ccc1ccccc21` as the compound, how does the AC50 read?
A: The AC50 was 2.51 µM (active).

Q: For `Cn1c(=O)n(-c2ccc(Cl)cc2)c(=O)c2c3c(sc21)COC(C)(C)C3`, which AC50 is on record?
A: The AC50 was 20 µM (active).

Q: Which “activity, negative = inhibition” value does the source give for `O=C(CSc1nncn1-c1ccccc1)Nc1ccc(N2CCOCC2)cc1` here?
A: The value was -29.9%.

Q: For `N#Cc1cccc(NC(=O)N2CC[C@@]3(CCCN(C(=O)c4ccncc4)C3)C2)c1`, which “activity, negative = inhibition” value is on record?
A: Its value is -19.1%.

Q: `N#Cc1cc2[nH]c(=O)c(=O)[nH]c2cc1[N+](=O)[O-]` was tested. Which “activity, negative = inhibition” value did it give?
A: The value was -9.46%.

Q: With `Cc1ccc(S(=O)(=O)N[C@H]2COC(=O)C/C=C\[C@H](C)[C@@H](NS(=O)(=O)c3ccc(C)cc3)COC(=O)C/C=C\[C@@H]2C)cc1` as the compound, how does the activity, negative = inhibition read?
A: The activity, negative = inhibition was 18.4% [at 11.4 µM].

Q: `N#CCCn1cc(/C=N/O)c(-c2ccc(Cl)cc2)n1` was tested. Which AC50 did it give?
A: The AC50 was 7.94 µM (active).

Q: For `COC(=O)C(NS(=O)(=O)c1ccc(NC(C)=O)cc1)C(C)C` (centres undefined), which AC50 is on record?
A: Its AC50 is 3.16 µM (active).

Q: For `Cc1cccc(NC(=O)N(Cc2nc3ccccc3c(=O)[nH]2)C2CCCC2)c1`, which AC50 is on record?
A: Its AC50 is 15.8 µM (active).

Q: With `O=C(Cc1ccc(Cl)cc1)N1CCN(C(=O)c2ccco2)CC1` as the compound, how does the AC50 read?
A: The AC50 was 7.94 µM (active).

Q: How did the “activity, negative = inhibition” value turn out when `COCCCNCCCCOc1c(Cl)cc(C)cc1Br` was run?
A: The value was -17.9%.

Q: `O=c1[nH]ncn2cccc12` was tested. Which “activity, negative = inhibition” value did it give?
A: The value was 5.26%.

Q: `O=C(O)CNCCc1ccccc1` was tested. Which activity, negative = inhibition did it give?
A: Its activity, negative = inhibition is 4.74% [at 11.4 µM].

Q: Which AC50 does the source give for `COc1cccc(-c2nc(NCCc3c[nH]c4ccc(OC)cc34)c3ccccc3n2)c1` here?
A: The AC50 was 1.58 µM (active).

Q: Which “activity, negative = inhibition” value does the source give for `COC(=O)C1=C(CSc2nncn2C)NC(=O)NC1c1ccc(F)cc1` (centres undefined) here?
A: The value was -22.7%.

Q: `N#Cc1cccc(-c2nccc(NCc3ccccc3)n2)c1` was tested. Which AC50 did it give?
A: Its AC50 is 10 µM (active).

Q: Which “activity, negative = inhibition” value does the source give for `Cc1noc(C)c1-c1cc(N2CCN(C)CC2)ncn1` here?
A: The value was -18%.

Q: `CCCC[C@@H]1C[C@H]1C(NC(=O)c1ccccc1)c1ccccc1C(F)(F)F` (some centres undefined) was tested. Which AC50 did it give?
A: The AC50 was 0.501 µM (active).

Q: How did the AC50 turn out when `Cc1ccccc1C(C(=O)NCc1ccccc1)N(Cc1ccco1)C(=O)c1ccccn1` (centres undefined) was run?
A: Its AC50 is 3.55 µM (active).

Q: `O=C(c1cccc(F)c1)N1CCC2(CCCN(c3ncccn3)C2)CC1` was tested. Which AC50 did it give?
A: Its AC50 is 6.31 µM (active).

Q: With `O=c1c(-c2cccc(Cl)c2)nc2cncnc2n1C1CC1` as the compound, how does the “activity, negative = inhibition” value read?
A: The value was -21.7%.

Q: How did the “activity, negative = inhibition” value turn out when `COc1ccc(-n2c(=O)c(-c3ccc(F)cc3)nc3cnc(N4CCOCC4)nc32)cc1` was run?
A: Its value is -8.57%.
